Results from PubChem BioAssay (EPA / NIEHS).
Active and inactive are the calls of the source. The calls were made as follows: active = hit-call score of the fitted dose curve at least 0.9, where 1 is the maximum; inactive = score below 0.9.

Tests used:
Conditions in all cases: mRNA level, 48 h; actives raise or lower the signal
[1] = read-out: growth arrest and DNA damage 45 (GADD45G), GADD45G (gene 10912); assay: LTEA_HepaRG_GADD45G: Life Technologies and Expression Analysis (LTEA) Assay for growth arrest and DNA damage 45 (GADD45G) using HepaRG (AID 2283499)
Summary of the method: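 HepaRG, 48 h exposure, top 100 uM, half-log 8-point series, 0.5% DMSO vehicle, duplicates. Readout: GADD45G transcript by qRT-PCR (Fluidigm array), housekeeping-normalised (ACTB/GAPDH/POLR2A). Bidirectional curve fit vs DMSO baseline.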

[2] = read-out: Glutamate-cysteine ligase regulatory (GCLM), GCLM (gene 2730); assay: LTEA_HepaRG_GCLM: Life Technologies and Expression Analysis (LTEA) Assay for Glutamate-cysteine ligase regulatory (GCLM) using HepaRG (AID 2283500)
Summary of the method: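 Endpoint is GCLM transcript level by qRT-PCR, normalized to three housekeeping genes, after 48 h chemical exposure of human HepaRG cells (0.5% DMSO vehicle, top 100 uM, half-log dilutions). Fitting was bidirectional relative to DMSO.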

[3] = read-out: Glutathione S-transferase M3 (GSTM3), GSTM3 (gene 2947); assay: LTEA_HepaRG_GSTM3: Life Technologies and Expression Analysis (LTEA) Assay for Glutathione S-transferase M3 (GSTM3) using HepaRG (AID 2283501)
Summary of the method: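 qRT-PCR read-out of GSTM3 transcript, normalized to three housekeeping genes, from human HepaRG cells after 48 h chemical exposure. Eight-point half-log series, top 100 uM, 0.5% DMSO vehicle; gain or loss fitted relative to DMSO baseline.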

[4] = read-out: Heat shock 70 kDa protein 1 (HSPA1A), gene 3303; assay: LTEA_HepaRG_HSPA1A: Life Technologies and Expression Analysis (LTEA) Assay for Heat shock 70 kDa protein 1 (HSPA1A) using HepaRG (AID 2283502)
Summary of the method: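 Cells were plated and cultured for 48 h, then switched to serum-free induction medium. Chemicals were added at eight half-log concentrations up to 100 uM for 48 h. RNA was then isolated and HSPA1A measured by qRT-PCR with bidirectional curve fitting against DMSO.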

[5] = read-out: Hypoxia-inducible factor 1-alpha (Homo sapiens) (UniProt Q16665); assay: LTEA_HepaRG_HIF1A: Life Technologies and Expression Analysis (LTEA) Assay for Hypoxia-inducible factor 1 (HIF1A) Trancription factor using HepaRG (AID 2283503)
Summary of the method: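 HIF1A transcript level read by qRT-PCR (ACTB, GAPDH, POLR2A normalization) after 48 h chemical exposure of HepaRG cultures. Eight half-log concentrations, top 100 uM, 0.5% DMSO vehicle, duplicates; bidirectional curve fit against DMSO baseline.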

[6] = read-out: 3-Hydroxy-3-Methylglutaryl-CoA Synthase 2 (HMGCS2), HMGCS2 (gene 3158); assay: LTEA_HepaRG_HMGCS2: Life Technologies and Expression Analysis (LTEA) Assay for 3-Hydroxy-3-Methylglutaryl-CoA Synthase 2 (HMGCS2) using HepaRG (AID 2283504)
Summary of the method: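 qRT-PCR read-out of HMGCS2 transcript, normalised to three housekeeping genes, in HepaRG cells after 48 h chemical exposure. Eight-point curves from 100 uM, half-log dilutions, 0.5% DMSO vehicle; gain or loss fitted relative to DMSO baseline.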

[7] = read-out: HGF (gene 3082); assay: LTEA_HepaRG_HGF: Life Technologies and Expression Analysis (LTEA) Assay for Hepatocyte Growth Facto (HGF) using HepaRG (AID 2283505)
Summary of the method: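 HepaRG, 48 h dosing, 8-pt half-log series from 100 uM in 0.5% DMSO, duplicates. Readout: TaqMan qRT-PCR of HGF mRNA, housekeeping-normalized; bidirectional curve fit vs DMSO baseline.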

[8] = read-out: Intercellular Adhesion Molecule 1 (ICAM1), ICAM1 (gene 3383); assay: LTEA_HepaRG_ICAM1: Life Technologies and Expression Analysis (LTEA) Assay for Intercellular Adhesion Molecule 1 (ICAM1) using HepaRG (AID 2283507)
Summary of the method: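 HepaRG, 48 h exposure, 8-pt half-log series from 100 uM, 0.5% DMSO vehicle, duplicates. Readout: TaqMan qRT-PCR mRNA, housekeeping-normalized (ACTB/GAPDH/POLR2A). Bidirectional curve fit vs DMSO baseline.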

[9] = read-out: Insulin-like growth factor-binding protein 1 (IGFBP1), IGFBP1 (gene 3484); assay: LTEA_HepaRG_IGFBP1: Life Technologies and Expression Analysis (LTEA) Assay for Insulin-like growth factor-binding protein 1 (IGFBP1) using HepaRG (AID 2283508)
Summary of the method: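 qRT-PCR mRNA read-out (TaqMan, Fluidigm array), normalised to three housekeeping genes; HepaRG cells, 48 h exposure, 8-pt half-log series from 100 uM, 0.5% DMSO vehicle; bidirectional curve fit vs DMSO baseline.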

[10] = read-out: Interleukin 6 (IL6), IL6 (gene 3569); assay: LTEA_HepaRG_IL6: Life Technologies and Expression Analysis (LTEA) Assay for Interleukin 6 (IL6) using HepaRG (AID 2283509)
Summary of the method: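 Transcript levels, normalized to three housekeeping genes, were quantified by qRT-PCR after 48 h chemical treatment of HepaRG cells. Eight-point half-log series from 100 uM in 0.5% DMSO, duplicates. Fitted both directions against DMSO baseline.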

[11] = read-out: Interleukin 6 Receptor (IL6R), IL6R (gene 3570); assay: LTEA_HepaRG_IL6R: Life Technologies and Expression Analysis (LTEA) Assay for Interleukin 6 Receptor (IL6R) using HepaRG (AID 2283510)
Summary of the method: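 Cells were thawed, plated and cultured 48 h, then medium was changed to serum-free induction medium. Chemicals were added in duplicate (100 uM top, half-log steps, 0.5% DMSO) for 48 h. Lysates were analyzed by qRT-PCR for IL6R expression.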

[12] = read-out: Potassium channel subfamily K member 1 (KCNK1), KCNK1 (gene 3775); assay: LTEA_HepaRG_KCNK1: Life Technologies and Expression Analysis (LTEA) Assay for Potassium channel subfamily K member 1 (KCNK1) using HepaRG (AID 2283511)
Summary of the method: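 KCNK1 transcript measured by TaqMan qRT-PCR against three housekeeping genes, after HepaRG cells were treated 48 h with eight half-log concentrations (top 100 uM, 0.5% DMSO). Curves fitted bidirectionally relative to vehicle.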

[13] = read-out: Keratin 19 (KRT19), KRT19 (gene 3880); assay: LTEA_HepaRG_KRT19: Life Technologies and Expression Analysis (LTEA) Assay for Keratin 19 (KRT19) using HepaRG (AID 2283512)
Summary of the method: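 HepaRG, 48 h chemical exposure, 8-pt half-log CRC from 100 uM, 0.5% DMSO vehicle, duplicates. Readout: TaqMan qRT-PCR of KRT19 mRNA, housekeeping-normalized (ACTB/GAPDH/POLR2A). Bidirectional fit vs DMSO baseline.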

[14] = read-out: JUN Transcription Factor, JUN (gene 3725); assay: LTEA_HepaRG_JUN: Life Technologies and Expression Analysis (LTEA) Assay for JUN Transcription Factor using HepaRG (AID 2283513)
Summary of the method: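 Read-out is JUN transcript level by TaqMan qRT-PCR, normalized to ACTB, GAPDH and POLR2A, after 48 h chemical treatment of HepaRG cells. Concentration-response spanned eight half-log points up to 100 uM in 0.5% DMSO.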

[15] = read-out: Lipase C (LIPC), LIPC (gene 3990); assay: LTEA_HepaRG_LIPC: Life Technologies and Expression Analysis (LTEA) Assay for Lipase C (LIPC) using HepaRG (AID 2283514)
Summary of the method: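 LIPC expression was quantified by qRT-PCR against three housekeeping genes (ACTB, GAPDH, POLR2A). Differentiated human HepaRG cells received eight half-log doses (top 100 uM, 0.5% DMSO) in duplicate for 48 h; fitting bidirectional relative to DMSO.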

[16] = read-out: Lipoprotein lipase (LPL), LPL (gene 4023); assay: LTEA_HepaRG_LPL: Life Technologies and Expression Analysis (LTEA) Assay for Lipoprotein lipase (LPL) using HepaRG (AID 2283515)
Summary of the method: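 LPL transcript levels quantified by TaqMan qRT-PCR against three housekeeping genes after 48 h chemical treatment of HepaRG cells. Eight-point half-log series from 100 uM in 0.5% DMSO, tested in duplicate; bidirectional fitting versus vehicle.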

[17] = read-out: MicroRNA 122 (MIR122), gene 406906; assay: LTEA_HepaRG_MIR122: Life Technologies and Expression Analysis (LTEA) Assay for MicroRNA 122 (MIR122) using HepaRG (AID 2283516); also: the transcript read is the microRNA miR-122
Summary of the method: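 Human liver HepaRG cultures receive test chemicals for 48 h at eight half-log concentrations from 100 uM. Expression is quantified by qRT-PCR with ACTB/GAPDH/POLR2A normalization and fitted bidirectionally against 0.5% DMSO.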

[18] = read-out: matrix metalloproteinase-10 (MMP10), MMP10 (gene 4319); assay: LTEA_HepaRG_MMP10: Life Technologies and Expression Analysis (LTEA) Assay for matrix metalloproteinase-10 (MMP10) using HepaRG (AID 2283517)
Summary of the method: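 Expression measured by TaqMan qRT-PCR with ACTB/GAPDH/POLR2A normalisation after 48 h chemical exposure of HepaRG cells. Eight half-log concentrations, top 100 uM, 0.5% DMSO vehicle, duplicates; gain or loss fitted against vehicle.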

[19] = read-out: Glutamate-cysteine ligase catalytic (GCLC), GCLC (gene 2729); assay: LTEA_HepaRG_GCLC: Life Technologies and Expression Analysis (LTEA) Assay for Glutamate-cysteine ligase catalytic (GCLC) using HepaRG (AID 2283498)
Summary of the method: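 Expression by TaqMan qRT-PCR, normalized to three housekeeping genes (ACTB, GAPDH, POLR2A), with up- or down-regulation fitted against DMSO. HepaRG cells dosed in duplicate for 48 h with 8 half-log concentrations up to 100 uM, vehicle 0.5% DMSO.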

[20] = read-out: Insulin Like Growth Factor 1 (IGF1), IGF1 (gene 3479); assay: LTEA_HepaRG_IGF1: Life Technologies and Expression Analysis (LTEA) Assay for Insulin Like Growth Factor 1 (IGF1) using HepaRG (AID 2283506)
Summary of the method: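 Cells are thawed, plated and cultured 48 h, then exposed in duplicate to chemical (highest 100 uM, half-log steps, 0.5% DMSO) for another 48 h. Total RNA is analysed by Fluidigm qRT-PCR for IGF1 expression relative to vehicle.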

Measured: outcome

Sequence of Hypoxia-inducible factor 1-alpha (Homo sapiens) (Q16665 whole entry, looked up): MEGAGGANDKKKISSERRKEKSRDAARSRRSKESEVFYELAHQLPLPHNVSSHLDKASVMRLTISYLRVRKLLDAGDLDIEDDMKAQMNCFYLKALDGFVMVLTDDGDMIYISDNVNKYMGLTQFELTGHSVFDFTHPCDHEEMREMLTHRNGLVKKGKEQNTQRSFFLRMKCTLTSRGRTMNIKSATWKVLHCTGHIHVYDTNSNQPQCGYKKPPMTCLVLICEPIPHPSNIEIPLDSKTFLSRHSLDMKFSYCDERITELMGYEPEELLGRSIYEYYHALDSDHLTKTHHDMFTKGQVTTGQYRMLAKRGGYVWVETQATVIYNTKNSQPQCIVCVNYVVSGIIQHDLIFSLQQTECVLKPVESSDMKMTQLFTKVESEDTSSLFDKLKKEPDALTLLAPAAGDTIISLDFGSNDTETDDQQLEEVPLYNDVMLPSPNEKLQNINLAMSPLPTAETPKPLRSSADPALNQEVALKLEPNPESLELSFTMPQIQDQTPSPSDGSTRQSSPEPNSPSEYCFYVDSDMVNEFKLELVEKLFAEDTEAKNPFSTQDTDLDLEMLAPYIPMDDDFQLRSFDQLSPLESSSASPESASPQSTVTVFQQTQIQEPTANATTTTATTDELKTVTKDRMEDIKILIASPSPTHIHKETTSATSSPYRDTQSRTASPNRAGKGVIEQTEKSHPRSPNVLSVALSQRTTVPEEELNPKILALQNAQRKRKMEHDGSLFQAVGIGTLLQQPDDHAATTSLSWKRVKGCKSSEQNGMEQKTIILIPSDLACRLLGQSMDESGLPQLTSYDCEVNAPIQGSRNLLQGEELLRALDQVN

Cc1ccc(C)c(C)c1
inactive: [1] | [2] | [3] | [4] | [5] | [6] | [7] | [8] | [9] | [10] | [11] | [12] | [13] | [14] | [15] | [16] | [17] | [18]

c1cc(-c2ccncc2)ccn1
inactive: [19] | [1] | [2] | [3] | [5] | [7] | [8] | [9] | [10] | [11] | [12] | [13] | [15] | [16] | [17]

CCCCCCCCCCCCCCCC
inactive: [19] | [1] | [2] | [3] | [5] | [6] | [7] | [8] | [9] | [10] | [11] | [12] | [13] | [14] | [15] | [16] | [18]

C[C@]12C=CC(=O)C=C1CC[C@@H]1[C@@H]2C(=O)C[C@@]2(C)[C@H]1CC[C@]2(O)C(=O)CO
inactive: [19] | [2] | [3] | [5] | [7] | [20] | [8] | [9] | [10] | [11] | [12] | [13] | [15] | [16]
